Compound activity as filed in PubChem BioAssay.
Hits are enriched below; roughly 2.8% of the tested compounds scored in any of these assays.
GLP1R inv ag = GLP-1 receptor (human) inverse agonism. HEK293 GLP-1R CRE-luciferase, luminescence, 24 h; GLP-1R form is constitutively active. Potency, µM (highest dose often 38.3 µM), hits mostly inhibitors. P43220. hit rate 1.6% among 410,000. AID 624417; note: nearly all actives have a fitted effect of over 55% in size
Target sequence (P43220 whole entry, looked up): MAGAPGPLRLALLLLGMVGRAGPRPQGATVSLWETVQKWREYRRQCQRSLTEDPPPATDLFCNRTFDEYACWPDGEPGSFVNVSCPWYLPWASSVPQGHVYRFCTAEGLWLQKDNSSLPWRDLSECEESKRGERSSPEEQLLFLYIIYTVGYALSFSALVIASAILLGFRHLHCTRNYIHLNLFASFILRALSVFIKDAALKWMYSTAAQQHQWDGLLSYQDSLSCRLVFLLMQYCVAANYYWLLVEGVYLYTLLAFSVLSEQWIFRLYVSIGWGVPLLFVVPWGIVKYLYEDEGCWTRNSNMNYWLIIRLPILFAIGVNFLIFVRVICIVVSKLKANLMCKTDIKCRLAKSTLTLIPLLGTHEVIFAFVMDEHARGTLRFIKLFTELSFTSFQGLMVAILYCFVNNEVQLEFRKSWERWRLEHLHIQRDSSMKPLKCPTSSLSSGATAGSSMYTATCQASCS
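Using stably transfected HEK293 (constitutively active GLP-1R, cAMP-luciferase reporter), compounds were incubated 24 hr and luciferase measured by luminescence.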
BRCA1 expr up = BRCA1 expression activation | hit rate 1.1% among 380,000 | MCF7-BRCA1-FFLuc reporter, luminescence, 48 h; response scale: scaled: vehicle 0%, 10 µM genistein 100% | AID 624202 | Potency, µM (top dose mostly 46.1 µM), hits mostly activators; note: nearly all actives have a fitted effect of over 80% in size
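MCF7-BRCA1-FFLuc cells, 2000/well in phenol-red-free MEM, attached 2 h then treated 48 h at 37 C. Luciferase luminescence read 15 min after reagent; normalized to genistein maximum activation (10microM) and DMSO, concentration-response fitted.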
GLP1R ag = agonists of human GLP-1 receptor; P43220; hit rate 0.007% among 380,000; Potency, µM (titrated, usually from 45.6 µM), usual class: activators; AID 624172; HEK293 GLP-1R CRE-luciferase, luminescence, 4-6 h; cells express a hypersensitive GLP-1R form
Mito fusion act = blocks mitochondrial division or promotes mitochondrial fusion | S. cerevisiae fusion-defective mutant growth rescue, CellTiterGlo 48 h | Potency, µM (top dose mostly 46.1 µM), hits mostly activators | hit rate 0.23% among 320,000; note: nearly all actives have a fitted effect of over 45% in size
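Yeast fusion mutant, YPEG (non-fermentable carbon), compound, 48 h at 37C non-permissive; CellTiterGlo added, 10 min RT, luminescence read. Rescued growth = division inhibition.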
HEK293 tox = cytotoxic in the GLP-1 receptor inverse agonist counter-screen | HEK293 cAMP-luciferase reporter cells, luminescence, 24 h | Potency, µM (top dose mostly 38.3 µM), actives largely listed as inhibitors | hit rate 0.13% among 410,000;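 note: loss of luciferase light is scored as toxicity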
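Seeding density was 200 cells/uL; after overnight-length (12 h) culture, 23 nL compounds went on for 24 h at 37 °C. Readout used a luciferase detection reagent, luminescence taken after 12 min at room temperature.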
A number is an active result; 0 = inactive; ? = inconclusive; - = no result shown; [ ] = remark or other dose. Calls come from the whole dose curve; as a rule, active = well fitted curve in the direction sought with a large enough effect; inconclusive = small, poorly fitted or top-dose-only effect, or another doubt; inactive = no such curve, though single readings can be large; an effect the other way counts as inactive or inconclusive.

SMILES	GLP1R inv ag	BRCA1 expr up	GLP1R ag	Mito fusion act	HEK293 tox
COc1cccc(NC(=O)CCC2CCN(C(=O)c3ccc(C(C)=O)s3)CC2)c1	0	0	0	0	0
Cc1ccc(NC(=O)c2ccc(NCc3ccc(F)cc3)nc2)cc1	0	0	0	0	0
O=C(COC(=O)c1cccc([N+](=O)[O-])c1)c1ccc(OCc2ccccc2)cc1	0	5µM	0	0	0
COc1ccccc1N1CCN(C(=O)CNC(=O)c2cn(-c3ccccc3OC)c(=O)c3ccccc23)CC1	0	0	0	0	0
COc1cccc2cc(NC(=O)C3CCCCC3)c(=O)oc12	0	6.31µM	0	0	0
O=C(NCC1CCCO1)c1sc2cc(Cl)ccc2c1Cl (configuration not stated)	0	10µM	0	0	0
CCc1ccccc1NC(=O)CSc1nccn1C	0	0	0	-	0
O=C(Nc1ccc(Br)cc1)c1ccc(F)c(S(=O)(=O)NC2CCCCCC2)c1	3.2µM	0	-	-	?
CCCn1cnc2cc(NCc3cccc(OC)c3)ccc21	0	5µM	0	0	0
COc1ccc(Cl)cc1NC(=O)CN(C)CC(=O)Nc1c(C)n(C)n(-c2ccccc2)c1=O	10µM	0	0	0	0
Cn1nc(C(F)(F)F)c(-c2ccc(Br)cc2)c1NC(=O)c1ccco1	7.08µM	0	0	0	0
Cc1nnc(SCC(=O)Nc2nc(-c3ccccc3)cs2)n1N	0	0	0	0	0
Nc1c(-c2ccc(Cl)cc2)cnn1-c1ccccc1	0	?	0	0	0
Cc1nc(N/N=C/c2ccccn2)sc1C	2.2µM	0	0	0	3.5µM
COc1ccc(NC(=O)CCCc2ccccc2)cc1OC	0	11µM	0	0	0
CSc1ccccc1OCc1cc(C(=O)N2CCSCC2)no1	0	4.47µM	0	0	0
CCOC(=O)N1CCN(C(=O)CCCN2C(=O)CSc3nc(C)cc(C)c32)CC1	0	0	0	0	0
COc1ccccc1N1CCN(C(=O)c2cc(-c3ccccc3)nc3c2cnn3C(C)C)CC1	11.2µM	0	0	-	0
CCCCC#Cc1ccc2c(c1)COc1c3ccccc3nn1-2	0	?	0	0	0
O=C(c1cccc(Cl)c1)N1CCC(c2nc3ccccc3o2)CC1	0	-	-	-	0
CCC(C)[C@H](NC(=O)NCCCn1ccnc1)C(=O)OC (some centres not stated)	0	0	0	0	0
CN(Cc1ccccc1)C(=O)COC(=O)c1c[nH]c2ccccc12	?	10µM	0	-	0
CCn1c(CNc2nc(-c3ccccc3)cs2)nnc1SCC(=O)NCc1ccccc1	11µM	0	0	0	0
CC(C)(C)C1CCC2(CC1)C(C#N)=C(SCC(=O)NC1CCCCC1)NC(=O)C2C#N (configuration not stated)	8.9µM	0	0	?	0
Cc1ccccc1OCc1ccc(-c2nc(C#N)c(N3CCN(C)CC3)o2)o1	?	-	-	-	0
SMILES	GLP1R inv ag	BRCA1 expr up	GLP1R ag	Mito fusion act	HEK293 tox
COC(=O)C1C(=O)c2c([nH]c(C(=O)OC3CCCCC3)c2C)CC1C (configuration not stated)	?	5µM	0	0	0
Cc1ccc(S(=O)(=O)N(C)c2ccc(C(=O)NCC(c3ccco3)N(C)C)cc2)cc1 (configuration not stated)	7.08µM	0	0	0	0
COc1ccc(C)cc1NC(=O)c1oc2ccc(S(=O)(=O)N3CCCCC3)cc2c1C	0	-	-	-	0
Fc1ccc(Nc2nc(NCc3ccco3)c3ccccc3n2)cc1	3.5µM	0	0	0	?
CC(=O)OCc1c(C(F)(F)F)nn(C)c1Sc1ccccc1	0	0	0	0	0
CCOc1ccc(/C=C2/SC(=S)N(n3c(C)ccc3C)C2=O)cc1	7.1µM	0	0	0	0
Cc1cccc(N2C(=O)CSC23C(=O)N(CC(=O)NCc2ccccc2Cl)c2ccccc23)c1 (configuration not stated)	10µM	0	0	-	0
Cc1nn(CC(=O)NCCC2=CCCCC2)c(C)c1[N+](=O)[O-]	0	0	0	0	0
CCN(CC)S(=O)(=O)c1ccc2nnn(OCC(=O)Nc3cccc(C#N)c3)c2c1	0	0	0	0	0
CCCCc1c(O)nc2sccn2c1=O	0	0	0	0	0
COCCCNC(=S)N1CCC(C(=O)c2ccc(Cl)cc2)CC1	5.6µM	0	0	0	0
COc1ccc(N2C(=O)CC(Cc3ccccc3)C2=O)cc1 (configuration not stated)	0	0	0	0	0
Fc1ccc(N/N=C/c2ccncc2)c(F)c1	1.41µM	14.1µM	0	0	0
CCCn1c2ccccc2c2nnc(SCC(=O)Nc3cccc(C(C)=O)c3)nc21	0	-	-	-	0
Cn1c(C(=O)NCC2CCCO2)cc2oc3ccccc3c21 (configuration not stated)	0	3.5µM	0	0	0
COc1ccc(CC(=O)Nc2ccc(C(=O)NCC(C)C)cc2)cc1	0	0	0	0	0
COC(=O)c1cccc(NC(=O)CCc2ccccc2)c1	0	7.9µM	0	0	0
CN(C)CCCN(Cc1ccccc1)C(=S)Nc1cccc(C(F)(F)F)c1	?	0	0	0	?
O=C(NC(=S)N1CCc2ccccc21)c1ccccc1Cl	0	0	0	0	?
CC(=O)c1cccc(NC(=O)c2ccc(-c3c(C)noc3C)c3ccoc23)c1	0	0	0	-	0
Cc1ccc2[nH]c3c(c2c1)CCCC3C(N)=O (configuration not stated)	0	0	0	0	0
N#C/C(=C(/O)COC(=O)CSc1ccc(Cl)cc1)c1nc2ccccc2[nH]1	?	0	0	0	8.91µM
C/C(=N\NC(=O)c1ccc2c(c1)OCO2)c1cccnc1	0	0	0	0	0
CC(C)CC1NC(=O)N(CC(=O)Nc2ccc(OCc3ccccc3)cc2)C1=O (configuration not stated)	11µM	0	0	0	0
O=C(Nc1ccc(O)cc1)c1ccc(NC(=O)c2cccs2)cc1	?	3.98µM	0	0	0
CCOC(=O)CSc1nnc(-c2ccc(OC)cc2)n1CC	0	0	0	0	0
CC(C)Cn1c(-c2ccc(Br)cc2)c[nH]c1=S	10µM	0	0	0	?
Cn1c(NCC(O)c2ccccc2)nc2c1c(=O)n(Cc1ccc(Cl)c(Cl)c1)c(=O)n2C (configuration not stated)	3.2µM	0	0	-	0
Cc1nc(Nc2ccccc2)sc1-c1ccccc1	?	?	0	0	0
